In ChEMBL document CHEMBL3988442, “University of Dundee, Small-Polar-MMV Screening Library” (2021):
Out of some 38,000 compounds screened, about 1,200 (3.2%) showed an effect of 50% or more. The median lay at about -58%. Many of the other results were omitted from the sample, so strong results are more common in it than they were.

System: Plasmodium falciparum
Assay: Calibr Malaria Delayed Death Assay SOP
Format: functional, organism-based
Design: scale not given: in the data most compounds retested in dose-response had high values
Conditions: concentration 4.99e-06 (unit not given; other assays of the set use mol/L)

Structure (SMILES)	Percent Effect
O=C(NCCN1CCOC1=O)c1cnc(-c2cccnc2)nc1	-89.05%
CCOc1cccc(CNC(=O)NCC(O)c2cccc(F)c2)c1 (stereo not given)	-6.007%
CC(C)CC(=O)NS(=O)(=O)c1ccc2c(c1)OCCCO2	-13.67%
COCCN(Cc1ccccc1Cl)c1nc(CCN)nc2ccccc12	89.02%
Cc1cc(C)c(CNCC(O)c2ccc(F)c(F)c2)c(C)c1.Cl (stereo not given)	92.75%
Cn1ccnc1-c1ccc(NCc2cn3c(n2)SCC3)nn1	-229.6%
COc1ccc2c(c1)C(NCCc1ccccn1)CCCO2 (stereo not given)	57.17%
O=C(NC1CCN(CC2CC2)C1)c1ccc(N2CCC(O)CC2)cc1 (stereo not given)	-9.255%
CCc1ncc(C(=O)NC(C)(C)C(=O)OC)s1	-64.84%
Cc1ccc(O)c(CNC2CCc3nc(C)nn3C2)n1 (stereo not given)	-50.72%
Cc1cc(C)c2nc(CN3CC[C@@H](O)C3)cc(O)c2c1	-11.32%
CCCC(O)CN1CCC(=O)N(CC)Cc2cc3c(cc21)OCO3 (stereo not given)	-23.81%
OC1(CNC2CCN(c3ccccn3)CC2)CCc2ccccc21 (stereo not given)	27.14%
CC1CCCN(CCCNC(=O)Cc2csc(-c3ccoc3)n2)C1 (stereo not given)	9.027%
NCc1ccc(Oc2cccc(Cl)c2Cl)cc1	19%
Cn1cc(C2=CCN(CCCOc3ccc(C(N)=O)cc3)CC2)cn1	-65.42%
Cn1cc(CN2C[C@H]3CCC[C@@]3(COCC3CC3)C2)cn1.O=C(O)C(F)(F)F	51.84%
CCc1nc(CN(C)C(=O)c2ccc(OCCCOC)nc2)cs1	-70.62%
CC(=O)Nc1c(C)noc1/C=C\c1ccc(S(=O)(=O)N2CCCC2)cc1	10.91%
CCCN(Cc1cccnc1)C1CC(C)(C)NC(C)(C)C1.O=C(O)CC(O)(CC(=O)O)C(=O)O	76.54%
COc1ccc(-c2ccc(C(=O)N3CCC[C@@H]3CO)o2)cc1	-98.07%
COc1cccc(CN2CCCCCC2c2cccs2)c1OC (stereo not given)	-76.96%

Structure (SMILES)	Percent Effect
CC(=O)N1CCc2nc(N(C)C)nc(NCCc3ccccc3)c2CC1	-47.75%
NC(=O)C1CCCN1Cc1nccn1CC(F)(F)F (stereo not given)	-38.81%
Cc1nc(NC2CCN(C(=O)C3CC3)CC2)c2cnn(C)c2n1	-160.6%
Cc1cccc(COC2COC3(CCN(Cc4ccoc4)CC3)C2)n1 (stereo not given)	-18.84%
CCN(CC)Cc1ccc(C(=O)NC2CCc3cc(Cl)ccc32)o1 (stereo not given)	54.73%
CSCCC(CO)NC(=O)c1ccc2[nH]/c(=N\S(C)(=O)=O)sc2c1 (stereo not given)	-143.2%
COCCNC(=O)NCc1cccc(-n2ccnc2)c1	-31.59%
Cc1nn(CC(=O)O)c(C)c1NS(=O)(=O)c1cc2ccccc2s1	-90.75%
Cc1cc(C)nc(CN(C)c2nc(C3CCCC3)nc3c2cnn3C)c1	-50.46%
O=C(NCc1nnc2n1CCCC2)c1cn(-c2ccccc2)nn1	-72.42%
CCN1CCN(c2ccc(NC(C)c3nc(C(C)C)no3)c(C)c2)CC1 (stereo not given)	-29.45%
CCN(CC)S(=O)(=O)NC1CCN(c2ccc(OC)cc2)CC1	-62%
CC(C)N1C[C@@H](CO)[C@H](c2ccccc2)S1(=O)=O	-2.146%
O=c1ccc(-c2cccs2)nn1CN1CCc2ccccc2C1	-135%
O=C(Cc1ccccn1)N1C[C@H]2CCC[C@@]2(COc2ccccn2)C1	-9.537%
CCCn1nnc(NCc2ccc(-c3ccc(Br)cc3)o2)n1	-170.9%
OC(COc1ccccc1)CN1CCN(c2nccs2)CC1 (stereo not given)	-10.76%
CC(NS(C)(=O)=O)c1nc(-c2ccc(Br)cc2)no1 (stereo not given)	-124.5%
Cn1nnc(NCc2ccc(OCc3ccc(Cl)cc3)cc2)n1	-71.17%
C=Cc1ccc(CN2C(=O)C3(CCNCC3)Nc3ccccc32)cc1	87.33%
CN(C(=O)Cn1nc(-c2ccc(Cl)cc2)ccc1=O)C1CCS(=O)(=O)C1 (stereo not given)	1.296%
COc1ccccc1CC1CCCN(CCN2CCOC2=O)C1 (stereo not given)	47.59%

Structure (SMILES)	Percent Effect
O=C(NCc1ccco1)[C@H]1CC[C@@H]2[C@@H](CCN2Cc2cccnc2)O1.O=C(O)C(F)(F)F.O=C(O)C(F)(F)F	-37.9%
CC(=O)N(C)Cc1ccccc1NC(=O)c1ccccc1C	-129.3%
COc1ccccc1OCCC(=O)NC1CCc2nc(C)cn2C1 (stereo not given)	-82.15%
CC(C)(C)CNCC1(O)CCCN(Cc2ccccc2F)C1=O (stereo not given)	83.8%
CC(C)c1nn(C)c(Cl)c1CNCCn1cccn1	8.083%
CCN(C)Cc1cccc(CNC(=O)NCCc2ccccn2)c1	-13.41%
CCn1ccnc1CN(C)C1CCCN(CCc2ccccc2)C1 (stereo not given)	76.22%
Fc1ccc(OCc2nnc([C@H]3CCN(Cc4ccccn4)C3)o2)cc1	-10.02%
Cc1ccc(N2CCN(C(=O)CCc3ccc(O)cc3)CC2=O)cc1	-38.56%
CCCNC(=O)CCNC(=O)c1sc2ccc(F)cc2c1C	-59.54%
CN(C)c1ncc(NC(=O)c2ccccc2C(F)(F)F)cn1	-13.75%
CNS(=O)(=O)c1cccc(C(C)NCc2cccc(C)c2C)c1 (stereo not given)	68.88%
CN(Cc1ccc(N2CCOCC2)cc1)Cc1noc(C(C)(C)C)n1	-81.05%
O=C1CN(C(=O)c2cccc(C(F)(F)F)c2)CC(O)CN1CC1CC1 (stereo not given)	-23.92%
CCn1ccnc1CN1CCCC(CO)(CCCc2ccccc2)C1 (stereo not given)	5.561%
O=C(CN1CCCC(c2ccn[nH]2)C1)Nc1nc2c(s1)CCCC2 (stereo not given)	85.91%
CC(C)c1nn(C)c(Cl)c1CNCC(O)c1cccc(F)c1.Cl (stereo not given)	81.83%
O=C(c1cnn2c1OCCC2)N1CCN(C(=O)C2CCCO2)CC1 (stereo not given)	-54.26%
CCN(CC)C(CNS(=O)(=O)c1ccc(C(=O)NC)cc1)c1ccco1 (stereo not given)	-34.47%
CC1c2ncc(CN3CCN(C)CC3)n2CCN1Cc1cnn(C)c1.O=C(O)C(F)(F)F.O=C(O)C(F)(F)F.O=C(O)C(F)(F)F (stereo not given)	-76%
CC1CN(CC(=O)NC2CCCC2)CCN1c1ccc2nncn2n1 (stereo not given)	-5%
